Sampled rows, rich in hits. Any-hit rate of the full collection: about 2.3%.
CHO-K1 Ca antag = nonselective inhibitor or artifact in parental CHO-K1 cells | ATP-induced calcium, Fluo-8 fluorescence | inhibition, % at 3 µM | 0.6% of 360,000 active | AID 602250;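 active = inhibition above a per-plate cutoff, the plate's mean sample inhibition plus 3 SD, cut at about 24% in these data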;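 also: 0% = DMSO plus EC80 ATP and 100% = DMSO alone without ATP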
CHRM1 agonist = human M1 muscarinic receptor agonists, primary screen, Fluo-8 calcium fluorescence, CHO-K1 cells, HTS | CHO-K1 hM1, agonist mode; 0% DMSO, 100% acetylcholine EC100 | activation, % at 3 µM | 0.33% of 360,000 active | AID 588814, 2011;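 active = activation above the run's mean compound activation plus 3 SD, cut at about 16% in these data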;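 also: peak over basal fluorescence ratio within a 140 s kinetic read after compound addition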
Target sequence (P11229 whole entry, looked up): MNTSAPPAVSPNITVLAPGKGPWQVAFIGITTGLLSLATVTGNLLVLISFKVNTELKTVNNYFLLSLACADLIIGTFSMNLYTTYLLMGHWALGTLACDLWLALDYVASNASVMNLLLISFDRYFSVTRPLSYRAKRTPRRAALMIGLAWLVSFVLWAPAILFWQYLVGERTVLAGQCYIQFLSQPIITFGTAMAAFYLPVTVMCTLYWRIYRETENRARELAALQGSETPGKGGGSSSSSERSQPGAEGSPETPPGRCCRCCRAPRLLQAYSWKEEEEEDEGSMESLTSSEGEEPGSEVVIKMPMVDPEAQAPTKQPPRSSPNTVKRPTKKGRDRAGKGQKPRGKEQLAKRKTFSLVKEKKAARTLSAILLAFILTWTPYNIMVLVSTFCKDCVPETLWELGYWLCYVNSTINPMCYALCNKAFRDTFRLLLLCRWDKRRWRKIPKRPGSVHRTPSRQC
CHRM1 PAM = human M1 muscarinic receptor positive allosteric modulators, primary screen, CHO-K1 cells, Fluo-8 calcium fluorescence, 1536-well; Muscarinic acetylcholine receptor M1 (Homo sapiens), P11229; activation, % at 3 µM; CHO-K1 hM1, ACh EC20; 0% = ACh EC20, 100% = maximal ACh; 0.088% of 360,000 active; in the data active = activation above about 19%, passing the limit was not always enough
CHO-K1 Ca PAM = nonselective calcium activators in parental CHO-K1 cells, primary screen, counter-screen for M1 PAM project, cell-based, Fluo-8 calcium fluorescence, full deck, 1536-well. ATP EC20; 0% at ATP EC20, 100% at ATP max. activation, % at 3 µM. 0.02% of 360,000 active. AID 602247, 2012;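 active = activation above the run cutoff, the mean activation of all test compounds plus 3 SD, cut at about 40% in these data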;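 also: peak over basal fluorescence ratio in a 140 s read after ATP addition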
M1 ag parental = counter-screen for M1 agonists: effect in parental CHO-K1 cells; Fluo-8 calcium fluorescence; scaled to maximal ATP response, vehicle zero; activation, % at 3 µM; 0.48% of 360,000 active; AID 602248, 2012; in the data active = activation above about 15%;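 also: untransfected CHO-K1 host cells lacking M1 receptor as counterscreen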
M1 antag = human M1 muscarinic receptor antagonists, primary screen, CHO-K1 cells, Fluo-8 calcium fluorescence, 1536-well; 1.3% of 360,000 active; inhibition, % at 3 µM; CHO-K1 hM1, ACh EC80 antagonist; Muscarinic acetylcholine receptor M1 (Homo sapiens), P11229;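 active = percent inhibition above its own plate's cutoff, namely the mean of that plate's compound wells plus 3 SD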;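 also: peak over basal fluorescence ratio during 140 s after agonist addition; 0% = ACh EC80 plus DMSO and 100% = DMSO alone without agonist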
* marks the source's active call; other numbers are inactive results; . = not tested or not shown.

SMILES	CHO-K1 Ca antag	CHRM1 agonist	CHRM1 PAM	CHO-K1 Ca PAM	M1 ag parental	M1 antag
CCCCN(C)CCCNC(=O)c1ccc2c(c1)N(CC)C(=O)c1ccccc1S2=O (stereo not drawn)	-8.2	-9.5	-23.9	-8.6	0.3	46.9*
CC(C(=O)N1CCN=C1c1ccccc1)N1C(=O)c2ccccc2C1=O (stereo not drawn)	0.6	0.3	-7.5	0.2	3.4	19.8
CC(=O)Nc1ccc(S(=O)(=O)NCC(=O)OCC(=O)NCc2ccco2)cc1	27.9*	-0.5	5.2	-30.2	-0.5	-18.9
O/N=C(\Cn1ccnc1)c1ccccc1	-7.0	-2.2	5.2	4.7	0.6	-5.9
O=C(CSc1cn(Cc2cccc(F)c2)c2ccccc12)NCc1ccc(F)cc1	4.9	-4.7	-13.1	6.1	3.7	31.0*
O=C(CCn1c(=O)c2sccc2n(CC(=O)OCc2ccccc2)c1=O)NCc1ccco1	2.2	-5.9	-6.9	7.2	5.8	16.5
Nc1c(Cl)ncnc1N/N=C/c1ccncc1	25.7*	-1.6	8.2	-20.0	-0.6	-9.0
N#CC1(NC(=O)COC(=O)/C=C/c2ccc3ccccc3n2)CCCCC1	-10.3	-1.2	5.7	10.7	2.6	-5.0
COc1ccc(C2NS(=O)(=O)OCC2C)cc1 (stereo not drawn)	5.2	-6.4	-7.0	-8.9	-0.2	11.4
Cc1cc(/C=C2/C(=O)N(C)C(=S)N2C)ccc1N1CCCC1	8.1	-2.4	-11.4	-10.6	3.0	12.1
CC(=O)c1cccc(NC(=O)COc2ccccc2)c1	31.9*	1.3	10.1	-7.9	-0.1	4.4
CCn1cc(S(=O)(=O)CC(=O)Nc2cc(C)on2)c2ccccc21	-3.1	-0.8	-4.5	15.8	0.8	17.5
Cc1nc2c(nnn2Cc2ccccc2Cl)c(=O)[nH]1	-2.7	-3.3	5.4	11.9	0.4	-9.1
O=C1c2cccc3cccc(c23)C(=O)N1CC1CCN(CC(O)COc2ccc3ccccc3c2)CC1 (stereo not drawn)	-1.9	1.0	-15.9	10.8	11.1	47.5*
CCCS(=O)(=O)N1CCN(Cc2ccccc2C(F)(F)F)CC1	-3.7	-3.6	7.5	-2.2	-0.5	2.0
Cc1ccc2nc(Nc3ccccc3)c(/C=N/O)c(=O)n2c1	26.3*	-0.2	0.2	-6.6	1.3	-4.3
CCCCOCCCNc1ncnc2c1[nH]c1ccccc12	29.6*	3.6	-22.0	-7.6	11.2	35.3*
CCNC(=S)Nc1ccc(Cl)c([N+](=O)[O-])c1	18.7	1.7	-12.5	-13.3	9.4	35.7*
CN(Cc1ccccc1)CC1CCCN(CCc2ccccc2F)C1 (stereo not drawn)	-8.9	-9.4	-13.9	0.1	0.1	10.6
Cc1cc(C)nc(NC(=NCCc2c[nH]c3ccccc23)NC(=O)Nc2ccccc2)n1	8.3	-4.7	-10.6	16.1	3.2	21.3*
O=C(O)CC(Cc1ccc(Cl)cc1)C(=O)NCC12CC3CC(CC(C3)C1)C2 (stereo not drawn)	-5.1	-6.1	-11.2	0.2	0.0	31.5*
COCCNC(=O)/C(C#N)=C/c1c(N2CCN(C)CC2)nc2ccccn2c1=O	-11.0	-7.8	7.5	8.0	2.0	-11.2
COc1ccc2c(c1)C(=O)N1[C@H]3c4cc(C)ccc4OC[C@@H]3[C@H](c3ccccc3)[C@]1(C)C(=O)N2	-7.3	-8.3	-32.2	9.5	-0.1	60.1*
COC(=O)C1CCN(C(=O)C(C)Oc2ccc(Cl)cc2Cl)CC1 (stereo not drawn)	-3.2	-1.3	7.4	5.5	0.9	-5.9
O=C(NC(Nc1nc2ccc([N+](=O)[O-])cc2s1)(C(F)(F)F)C(F)(F)F)c1cccnc1	24.3*	4.9	-5.4	13.1	9.3	22.7
SMILES	CHO-K1 Ca antag	CHRM1 agonist	CHRM1 PAM	CHO-K1 Ca PAM	M1 ag parental	M1 antag
CC(=O)Nc1cc2c(cc1NC(=O)Cn1nc(-c3ccccc3)ccc1=O)OCCO2	-3.9	-3.8	3.0	7.5	0.5	-3.6
Cc1onc(-c2ccccc2)c1NC(=O)N(CCC#N)Cc1ccccc1	-13.3	-1.4	11.9	8.9	0.5	-10.3
NS(=O)(=O)c1ccc(CNC(=O)C23CC4CC(CC(C4)C2)C3)cc1	28.5*	-0.4	-5.9	-9.3	-0.6	8.1
O=C(NC(c1ccc(F)cc1)c1ccc2ccccc2n1)C1CCN(Cc2ccc3ccccc3n2)CC1 (stereo not drawn)	-6.7	-5.9	-5.5	14.2	1.0	4.7
CC(=O)c1ccc(N2C(=O)CC(N3CCN(S(=O)(=O)c4cc(C)ccc4C)CC3)C2=O)cc1 (stereo not drawn)	-5.8	-3.1	-7.9	-1.9	0.7	-7.3
COc1ccc(NC(=O)/C(Cl)=C(/Cl)S(=O)Cc2ccc(Cl)cc2)cn1 (stereo not drawn)	30.5*	-5.4	-4.4	-14.2	0.8	28.2
Cc1ccc(C)c(-c2cc(C(=O)Nc3nccs3)c3ccccc3n2)c1	4.0	-2.6	-12.5	-4.3	4.2	33.3*
NCCNCCNCCN	10.7	-0.4	-1.8	13.8	-0.2	-27.1
CC1=CC(C)(C)N2C(=O)C3(NCCc4c3[nH]c3ccccc43)c3cccc1c32 (stereo not drawn)	-4.6	-3.4	0.7	6.1	-0.7	3.4
CC(C)(C)CC(C)(C)NC(=O)Nc1cccc([N+](=O)[O-])c1	14.5	1.3	-17.5	-22.1	13.3	31.5*
CCOc1ccc2noc3c2c1C(=O)c1ccccc1-3	2.5	21.5*	-0.2	18.6	13.4	5.7
O=C(Nc1ccc(OC(F)F)cc1)Nc1cccc(C(F)(F)F)c1	26.8*	0.8	-18.9	-0.9	9.8	23.8*
CCC(NC(=O)c1ccc2nc(Cc3ccc(OC)cc3)oc2c1)c1ccncc1 (stereo not drawn)	1.3	4.6	-14.1	0.2	15.4*	29.9
COc1cc(C)ccc1S(=O)(=O)NC(=O)C1(C)CCN1C(=O)COc1ccc(Cl)cc1 (stereo not drawn)	-6.1	1.3	12.3	12.9	0.2	-22.7
Brc1ccc(C2=Nn3cnnc3SC2)cc1	-11.8	-4.1	1.5	21.6	0.4	-7.5
CC(C)C(=O)Nc1ccc2c(c1)nc(CCN1CCCCC1)n2C	0.8	-10.7	6.1	6.7	1.1	-7.6
O=C(NCCc1ccccc1)c1ccc(Cl)c(S(=O)(=O)N2CCCC2)c1	-3.2	1.2	8.0	-6.1	13.2	-7.5
COCCN1C(=O)C(=O)/C(=C(/O)c2ccc(S(=O)(=O)N3CCCCC3)cc2)C1c1ccc(OC)cc1 (stereo not drawn)	-9.8	-0.9	9.1	-7.8	0.2	3.4
CC(C)CC(=O)NC(=S)Nc1sc2c(c1C(N)=O)CCC2	37.7*	1.0	-9.2	-16.1	-0.9	3.7
O=C1CN(C(=O)c2cc3ccccc3oc2=O)C(c2ccc(F)cc2)c2cc(F)ccc2N1 (stereo not drawn)	25.4*	0.0	-5.8	-5.7	1.2	7.9
